Hit rate of the full screen: of about 41,000 sequences, about 2,700 (6.6%) were called active. No stated cut-off is given here; in the data, active = GI50 up to about 1.1 µM and inactive = higher. The list is a sample of the results. Measured potencies and affinities stand elsewhere.

Here are results for 6 substances from ChEMBL document CHEMBL1201862, “PubChem BioAssay data set” (2004).

This experiment relates to BT-549.
In general, GI50 refers to the concentration that inhibits growth by half. A low value points to more potent growth inhibition. Regarding “[Bis(aminomethyl)tetramethylenesilane]dichloropaltinum(II), CHEMBL2146205”, the GI50 came to 8.85 µM. In other words, the single-digit micromolar range. “[Bis(aminomethyl)pentamethylenesilane]tetrachloropaltinum(IV), CHEMBL2146204”: it took 5.71 µM to inhibit growth by half (GI50). As for CISPLATIN, CHEMBL11359, the figure is 3.73 µM; as for “[Bis(aminomethyl)dimethylsilane]tetrachloroplatinum(IV), CHEMBL2146190”, 16.4 µM; as for “[Bis(aminomethyl)tetramethylenesilane]tetrachloropaltinum(IV), CHEMBL2146189”, 4.99 µM.

“[Bis(aminomethyl)pentamethylenesilane]dichloropaltinum(II), CHEMBL2146202” returned a GI50 of 16.6 µM. This GI50 lies about 3.3-fold higher than the previous one.
